PubChem BioAssay AID1709 (National Center for Advancing Translational Sciences (NCATS), 2009)
Active and inactive are the calls of the source.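 How the source made its calls: active means lower max turbidity than the uninhibited signal, meaning microtubule assembly was blocked; inactive means reaching the full max turbidity.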

Assay: Assay for Inhibitors of Tau-Mediated Microtubule Assembly
Conditions: purified tubulin + K18 tau, A340 turbidity kinetics, 45 min, at 50 µM; half-max time: measured here: time to half-max turbidity, stronger effect = higher value; max turbidity: stronger effect = lower value
Description: NIH Molecular Libraries Probe Production Network [MLPCN] NIH Chemical Genomics Center [NCGC] MLPCN Grant: X01 MH083262-01 Assay Provider: Carlo Ballatore, University of Pennsylvania NCGC Assay Overview: The microtubule-associated protein tau is an abundant protein in the axons of neurons that stabilizes microtubules. With its ability to modulate microtubule dynamics, tau contributes directly or indirectly, to key structural and regulatory cellular functions. Particularly important is the influence tau exerts on axonal transport, which allows signaling molecules, trophic factors and other essential cellular constituents to travel along the axons. Under pathological conditions, tau becomes sequestered into insoluble aggregates called neurofibrillary tangles. This phenomenon is believed to have pathological consequences by promoting axonal transport deficits that ultimately lead to synaptic dysfunction and neuronal loss. Because tau binds and stabilizes microtubules, tau fibrillization inhibitors were tested whether they interfere with tau-mediated tubulin polymerization. An in vitro assay was used where purified brain tubulin monomers were assembled into microtubules after the addition of GTP and tau. Microtubule assembly was monitored by the change in absorbance at 340 nm. Hong, M., Zhukareva, V., Vogelsberg-Ragaglia, V., Wszolek, Z., Reed, L., Miller, B. I., Geschwind, D. H., Bird, T. D., McKeel, D., Goate, A., Morris, J. C., Wilhelmsen, K. C., Schellenberg, G. D., Trojanowski, J. Q., and Lee, V. M. Y. (1998) Science 282, 1914-1917.
NCGC Assay Protocol Summary: Lyophilized bovine brain tubulin was reconstituted in RAB (100 mM MES, pH 6.9; 1 mM EDTA; 0.5 mM MgSO4) at a concentration of 10 mg/ml. Compounds (50 uM) were added to K18 tau (40 uM) in RAB and pre-incubated at room temperature for 60 minutes. To initiate the MT assembly reaction, 8.25 ul per well of 10 mg/ml tubulin was dispensed on a UV-clear 384-well plate, followed by 1.0 ul of 100 mM GTP in RAB and 41.25 ul of the compound:tau mixture. […] The plate was incubated in a Spectramax M5 plate reader at 37 C and the absorbance at 340 nm was read every minute for 45 minutes.
For COC(=O)c1c(NC(=O)CCCOc2ccc(C(C)(C)C)cc2)sc2c1C(C(=O)OC)CC2 (stereo unspecified), the max turbidity was 1.01 (inactive) and the half-max time was 12.6 min. For COC(=O)c1c(NC(=O)C(C)(C)C)sc2c1C(C(=O)OC)CC2 (stereo unspecified), the max turbidity was 0.839 (inactive) and the half-max time was 12.9 min. For CCOC(=O)c1nn(-c2ccc(OC)cc2)c(=O)c2c(N)scc12, the half-max time was 12.7 min and the max turbidity was 0.782 (inactive). In the case of CCOC(=O)c1nn(-c2ccccc2)c(=O)c2c(N)scc12, the max turbidity is reported as 0.65 (inactive) and the half-max time is reported as 12.3 min. In the case of O=C(Cc1ccccc1)Nc1sc2c(c1C(=O)Nc1ccc(Cl)cc1)CCCC2, the max turbidity is reported as 0.682 (inactive) and the half-max time is reported as 10 min. With COC(=O)c1c(NC(=O)CCCOc2ccc(C)cc2)sc2c1C(C(=O)OC)CC2 (stereo unspecified) the half-max time was 11.1 min and the max turbidity was 0.764 (inactive). With COC(=O)c1c(NC(=O)CCCOc2cccc(C)c2)sc2c1C(C(=O)OC)CC2 (stereo unspecified) the half-max time was 12 min and the max turbidity was 0.825 (inactive). With COC(=O)c1nn(-c2ccc(OC)cc2)c(=O)c2c(N)sc(C)c12 the max turbidity was 0.579 (inactive) and the half-max time was 13.3 min.
